# For some assays here: Potency and affinity values are given separately.
# Experiments:
# Parameters in all cases: scale not given: direction of the effect not stated beside the values
# [1] = target: Protein translocase subunit SecA (Escherichia coli (strain K12)) (UniProt P10408); experiment: Assay to Identify E. coli SecA ATPase Inhibitors; assay type: functional; conditions: 30 µM
# [2] = target: T1, Ubiquitin-activating enzyme e1, putative (Leishmania donovani (strain BPK282A1)) (UniProt E9BSI1); experiment: Leishmania donovani Ubiquitin Activating Enzyme (LdE1); assay type: functional; conditions: 30 µM
# T1 sequence (whole entry): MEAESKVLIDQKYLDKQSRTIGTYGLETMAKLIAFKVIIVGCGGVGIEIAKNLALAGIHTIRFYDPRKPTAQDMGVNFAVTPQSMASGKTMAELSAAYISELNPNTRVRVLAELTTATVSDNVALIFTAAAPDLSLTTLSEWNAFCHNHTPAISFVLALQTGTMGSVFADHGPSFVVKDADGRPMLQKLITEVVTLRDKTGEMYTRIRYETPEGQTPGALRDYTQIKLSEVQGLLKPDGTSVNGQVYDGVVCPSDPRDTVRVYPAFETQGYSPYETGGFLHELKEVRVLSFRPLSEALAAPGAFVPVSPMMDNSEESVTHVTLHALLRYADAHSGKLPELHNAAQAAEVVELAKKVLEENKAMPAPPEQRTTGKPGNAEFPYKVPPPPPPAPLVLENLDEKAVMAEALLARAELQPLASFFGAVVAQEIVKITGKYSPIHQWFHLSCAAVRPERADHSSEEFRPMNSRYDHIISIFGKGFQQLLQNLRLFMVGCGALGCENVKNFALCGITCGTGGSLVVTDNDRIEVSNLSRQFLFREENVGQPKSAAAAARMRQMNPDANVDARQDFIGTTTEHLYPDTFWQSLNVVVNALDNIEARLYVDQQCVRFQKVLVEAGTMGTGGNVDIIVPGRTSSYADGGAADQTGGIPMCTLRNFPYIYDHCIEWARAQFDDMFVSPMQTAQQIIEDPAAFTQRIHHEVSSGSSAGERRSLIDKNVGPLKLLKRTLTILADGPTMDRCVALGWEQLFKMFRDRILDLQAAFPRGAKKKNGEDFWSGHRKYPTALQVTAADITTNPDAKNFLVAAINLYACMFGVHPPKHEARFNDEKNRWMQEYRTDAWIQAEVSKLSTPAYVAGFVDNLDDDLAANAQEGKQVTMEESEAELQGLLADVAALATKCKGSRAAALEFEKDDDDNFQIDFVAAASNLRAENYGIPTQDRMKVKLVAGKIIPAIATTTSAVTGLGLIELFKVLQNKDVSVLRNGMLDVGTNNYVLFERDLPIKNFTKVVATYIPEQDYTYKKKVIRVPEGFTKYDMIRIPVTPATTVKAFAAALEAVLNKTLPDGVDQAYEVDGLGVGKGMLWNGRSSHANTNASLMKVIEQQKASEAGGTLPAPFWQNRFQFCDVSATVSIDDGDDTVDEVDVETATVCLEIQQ
# [3] = target: AMP-activated protein kinase, AMPK (Homo sapiens) (UniProt P54646+O43741+P54619+Q9UGJ0+Q9Y478+Q13131+Q9UGI9); experiment: AMP-dependent Kinase enzyme assay. An in vitro enzyme assay that detects ADP turnover that is directly proportional to AMPK activity. This uses naive AMPK that is activated during the assay with MK-8722; assay type: functional; conditions: 30 µM
# [4] = target: Sialic acid-binding Ig-like lectin 9 (Homo sapiens) (UniProt Q9Y336); experiment: Hs-Siglec9 ALPHAscreen SOP 20170721; conditions: 10 µM
# Sequence of Sialic acid-binding Ig-like lectin 9 (Homo sapiens) (Q9Y336 whole entry): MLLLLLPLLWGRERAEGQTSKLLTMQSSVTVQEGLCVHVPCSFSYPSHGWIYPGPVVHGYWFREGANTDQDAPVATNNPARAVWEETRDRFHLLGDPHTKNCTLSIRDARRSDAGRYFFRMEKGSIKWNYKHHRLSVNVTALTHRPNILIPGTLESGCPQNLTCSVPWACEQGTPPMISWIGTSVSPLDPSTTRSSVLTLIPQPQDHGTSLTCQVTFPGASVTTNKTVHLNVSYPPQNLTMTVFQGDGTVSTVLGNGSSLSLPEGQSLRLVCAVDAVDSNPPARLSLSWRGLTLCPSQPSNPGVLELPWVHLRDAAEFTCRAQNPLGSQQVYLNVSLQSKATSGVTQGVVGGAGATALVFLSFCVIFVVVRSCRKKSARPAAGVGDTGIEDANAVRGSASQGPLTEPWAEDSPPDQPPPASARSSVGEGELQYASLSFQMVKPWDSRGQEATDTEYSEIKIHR
# Trypanosoma cruzi = experiment: Trypanosoma cruzi phosphomannomutase and mannose-1-phosphate guanylyltransferase assay; assay type: functional; conditions: 10 µM
# [5] = target: T2, Arginase-2, mitochondrial (Homo sapiens) (UniProt P78540); experiment: in vitro enzyme assay to detect the production of urea directly proportional to the activity of Arginase II; assay type: functional; conditions: 33.3 µM; note: in the data most compounds retested in dose-response had high values
# T2 sequence (whole entry): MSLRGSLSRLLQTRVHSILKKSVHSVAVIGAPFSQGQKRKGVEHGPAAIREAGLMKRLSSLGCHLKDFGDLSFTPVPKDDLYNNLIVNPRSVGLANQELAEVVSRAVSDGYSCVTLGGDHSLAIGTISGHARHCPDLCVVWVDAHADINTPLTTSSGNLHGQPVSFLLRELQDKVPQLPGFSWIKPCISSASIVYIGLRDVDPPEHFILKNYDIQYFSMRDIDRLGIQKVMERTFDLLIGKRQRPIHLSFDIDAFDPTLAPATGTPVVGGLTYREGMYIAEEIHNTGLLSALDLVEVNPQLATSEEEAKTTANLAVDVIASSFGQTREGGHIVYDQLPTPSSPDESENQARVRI
# [6] = target: T3, Proteasome subunit beta (Trypanosoma cruzi) (UniProt O96673); experiment: Trypanosoma cruzi proteasome chymotrypsin-like activity (TcProtChymo) assay.; note: in the data most compounds retested in dose-response had high values; assay type: functional; conditions: 9.37 µM
# T3 sequence (whole entry): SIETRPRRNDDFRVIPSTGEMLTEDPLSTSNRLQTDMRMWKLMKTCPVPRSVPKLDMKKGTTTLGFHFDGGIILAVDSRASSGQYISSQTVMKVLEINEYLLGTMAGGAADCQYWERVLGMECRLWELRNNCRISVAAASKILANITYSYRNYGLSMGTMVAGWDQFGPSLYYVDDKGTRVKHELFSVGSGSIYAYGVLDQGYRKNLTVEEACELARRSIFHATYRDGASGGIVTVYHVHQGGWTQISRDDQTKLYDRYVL
# Homo sapiens = species: Homo sapiens; experiment: To identify inhibition of the IFN signalling (Jak-Stat) pathway via expression of an eGFP reporter gene under the control of an IFN-stimulated response element (ISRE) containing MxA promoter.; assay type: functional; conditions: 30 µM
# [7] = target: T4, Tyrosyl-tRNA synthetase, putative (Trypanosoma cruzi (strain CL Brener)) (UniProt Q4DSP6); experiment: Trypanosoma cruzi tyrosyl tRNA synthetase (TcYRS) _High Tyrosine SOP; assay type: functional; conditions: 30 µM; note: in the data most compounds retested in dose-response had high values
# T4 sequence (whole entry): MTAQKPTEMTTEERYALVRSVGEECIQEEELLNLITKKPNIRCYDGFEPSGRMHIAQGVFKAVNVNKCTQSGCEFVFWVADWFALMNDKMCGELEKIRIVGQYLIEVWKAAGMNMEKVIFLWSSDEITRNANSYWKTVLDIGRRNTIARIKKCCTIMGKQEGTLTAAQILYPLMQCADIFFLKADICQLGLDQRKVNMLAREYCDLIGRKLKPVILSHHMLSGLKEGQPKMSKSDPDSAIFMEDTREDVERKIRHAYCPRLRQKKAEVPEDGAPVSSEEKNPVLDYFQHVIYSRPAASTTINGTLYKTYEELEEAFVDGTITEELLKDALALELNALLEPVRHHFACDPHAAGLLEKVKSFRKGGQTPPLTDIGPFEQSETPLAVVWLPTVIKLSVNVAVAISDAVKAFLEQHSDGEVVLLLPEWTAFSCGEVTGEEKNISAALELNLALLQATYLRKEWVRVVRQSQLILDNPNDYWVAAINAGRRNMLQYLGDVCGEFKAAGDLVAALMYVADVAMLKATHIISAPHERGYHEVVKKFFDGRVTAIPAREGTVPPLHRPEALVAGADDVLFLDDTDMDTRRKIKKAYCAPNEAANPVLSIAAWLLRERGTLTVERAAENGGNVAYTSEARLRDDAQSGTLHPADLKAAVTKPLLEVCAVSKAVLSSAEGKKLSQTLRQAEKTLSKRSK
# [8] = target: T4, Tyrosyl-tRNA synthetase, putative (Trypanosoma cruzi (strain CL Brener)); experiment: Trypanosoma cruzi tyrosyl tRNA synthetase (TcYRS) SOP; assay type: functional; conditions: 30 µM
# [9] = target: Chromo domain-containing protein 1 (Saccharomyces cerevisiae (strain ATCC 204508 / S288c) (Baker's yeast)) (UniProt P32657); experiment: ScCHD-1 Enzyme Inhibition Assay; assay type: functional; conditions: 30 µM; note: in the data most compounds retested in dose-response had high values
# Sequence of Chromo domain-containing protein 1 (Saccharomyces cerevisiae (strain ATCC 204508 / S288c) (Baker's yeast)) (P32657 whole entry, the tested form may be a part): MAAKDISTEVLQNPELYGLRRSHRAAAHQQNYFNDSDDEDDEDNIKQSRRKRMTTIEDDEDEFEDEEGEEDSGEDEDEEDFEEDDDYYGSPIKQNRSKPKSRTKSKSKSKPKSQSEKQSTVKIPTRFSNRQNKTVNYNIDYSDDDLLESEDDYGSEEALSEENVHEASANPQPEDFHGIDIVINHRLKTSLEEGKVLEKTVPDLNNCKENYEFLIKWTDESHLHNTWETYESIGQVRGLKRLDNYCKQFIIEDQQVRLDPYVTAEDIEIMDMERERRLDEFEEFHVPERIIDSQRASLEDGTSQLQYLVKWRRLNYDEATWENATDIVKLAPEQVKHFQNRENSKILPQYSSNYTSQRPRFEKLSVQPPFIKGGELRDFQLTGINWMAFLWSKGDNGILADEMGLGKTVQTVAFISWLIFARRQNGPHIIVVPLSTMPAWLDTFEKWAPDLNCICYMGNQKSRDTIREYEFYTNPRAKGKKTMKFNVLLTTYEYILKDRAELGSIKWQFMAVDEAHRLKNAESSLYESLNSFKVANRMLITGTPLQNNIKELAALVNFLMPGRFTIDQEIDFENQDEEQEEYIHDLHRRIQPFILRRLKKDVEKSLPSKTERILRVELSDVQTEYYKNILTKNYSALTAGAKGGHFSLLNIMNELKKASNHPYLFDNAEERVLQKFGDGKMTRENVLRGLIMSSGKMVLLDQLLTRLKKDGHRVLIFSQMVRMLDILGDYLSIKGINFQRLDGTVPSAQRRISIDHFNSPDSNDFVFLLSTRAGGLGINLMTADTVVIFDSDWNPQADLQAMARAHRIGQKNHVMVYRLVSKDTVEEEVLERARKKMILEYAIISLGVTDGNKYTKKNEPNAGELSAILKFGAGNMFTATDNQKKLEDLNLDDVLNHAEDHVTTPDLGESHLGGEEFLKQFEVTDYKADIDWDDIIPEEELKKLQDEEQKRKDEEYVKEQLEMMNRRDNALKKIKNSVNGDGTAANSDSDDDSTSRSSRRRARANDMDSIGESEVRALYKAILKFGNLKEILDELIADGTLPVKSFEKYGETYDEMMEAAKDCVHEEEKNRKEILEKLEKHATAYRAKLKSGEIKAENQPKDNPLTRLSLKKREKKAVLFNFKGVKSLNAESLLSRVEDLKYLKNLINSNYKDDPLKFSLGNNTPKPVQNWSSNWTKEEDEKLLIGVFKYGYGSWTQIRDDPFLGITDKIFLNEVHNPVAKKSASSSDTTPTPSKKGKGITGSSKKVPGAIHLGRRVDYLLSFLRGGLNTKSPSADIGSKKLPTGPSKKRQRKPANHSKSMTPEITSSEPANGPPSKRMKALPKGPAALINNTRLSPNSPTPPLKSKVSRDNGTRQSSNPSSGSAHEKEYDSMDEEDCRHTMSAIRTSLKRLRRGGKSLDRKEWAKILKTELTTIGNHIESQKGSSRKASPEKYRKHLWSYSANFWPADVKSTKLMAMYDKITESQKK
# Sequence of Protein translocase subunit SecA (Escherichia coli (strain K12)) (P10408 whole entry): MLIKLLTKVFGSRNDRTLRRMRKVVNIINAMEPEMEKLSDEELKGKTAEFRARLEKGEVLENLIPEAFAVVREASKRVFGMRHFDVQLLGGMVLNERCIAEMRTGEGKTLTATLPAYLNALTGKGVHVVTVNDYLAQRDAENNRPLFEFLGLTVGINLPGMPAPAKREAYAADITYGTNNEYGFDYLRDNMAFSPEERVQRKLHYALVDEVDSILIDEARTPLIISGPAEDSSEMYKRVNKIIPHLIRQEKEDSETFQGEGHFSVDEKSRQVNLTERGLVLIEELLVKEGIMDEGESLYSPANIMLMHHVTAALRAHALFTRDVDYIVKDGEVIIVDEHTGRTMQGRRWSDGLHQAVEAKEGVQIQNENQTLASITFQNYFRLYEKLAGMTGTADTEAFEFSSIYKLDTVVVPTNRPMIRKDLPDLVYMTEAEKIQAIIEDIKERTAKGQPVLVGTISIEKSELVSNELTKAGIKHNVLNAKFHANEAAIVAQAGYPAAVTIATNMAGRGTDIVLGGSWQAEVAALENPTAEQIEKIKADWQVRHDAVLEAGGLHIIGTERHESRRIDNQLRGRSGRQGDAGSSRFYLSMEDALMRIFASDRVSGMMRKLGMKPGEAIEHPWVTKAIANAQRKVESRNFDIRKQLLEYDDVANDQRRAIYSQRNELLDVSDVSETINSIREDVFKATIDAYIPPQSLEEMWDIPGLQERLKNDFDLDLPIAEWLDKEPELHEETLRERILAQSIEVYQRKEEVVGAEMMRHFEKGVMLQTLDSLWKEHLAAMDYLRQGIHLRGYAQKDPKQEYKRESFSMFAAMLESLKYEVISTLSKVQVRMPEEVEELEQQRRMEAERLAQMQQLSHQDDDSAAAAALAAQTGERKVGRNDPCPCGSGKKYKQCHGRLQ
SMILES,Percent Effect [1] [%],Percent Effect [2] [%],Percent Effect [3] [%],Percent Effect [4] [%],Percent Effect (Trypanosoma cruzi) [%],Percent Effect [5] [%],Percent Effect [6] [%],Percent Effect (Homo sapiens) [%],Percent Effect [7] [%],Percent Effect [8] [%],Percent Effect [9] [%]
Cc1cc(C)n(C2CCCN(C(=O)c3ccc(F)cc3F)C2)n1 (configuration not stated),-11.1,-5.41,-1.04,0.0778,-3.91,-3.75,7.02,-1.41,5.94,6.1,2.92
Cn1cnc2c1C(COCc1cccnc1)N(Cc1ccccn1)CC2 (configuration not stated),-3.69,8,-12.6,2.61,7.53,-51.8,5.47,3.9,4.17,-55,-7.17
CCS(=O)(=O)NC(C(=O)NC)c1ccc(F)c(F)c1 (configuration not stated),-1.19,2.7,-9.93,0.659,0.195,2.92,10.7,-11.3,9.9,20.7,-7.3
Cc1cc2n(n1)CC(CNC1CCN(c3ccc(F)cc3)CC1)CN2 (configuration not stated),-2.69,8.11,-9.27,18.6,6.35,15.1,-0.0858,-21.8,1.07,18.5,-6.89
Fc1ccc(CN2CCCC2Cn2cccn2)c2ncccc12 (configuration not stated),-3.18,-16.2,-9.76,11.6,-2.51,-0.185,3.41,-3.85,11.9,11,7.89
COC[C@H]1CCC[C@]12CN(CCc1ccccc1)CCO2,0.0327,12,1.6,2.89,-5.5,-8.28,19.8,4.65,1.06,2.56,-6.74
N#Cc1ccc(OCCN2CCc3c(ncn3C3CC3)C2)cc1,-3.1,23.4,-12.7,-6.96,-1.31,0,7.26,-0.819,13.6,9.76,-10.1
Cc1cc(F)ccc1OC1(C(=O)O)CCN(Cc2ccncc2)CC1,-4.32,16,-6.71,19.8,3.21,13.5,11.7,10,10.4,21,-4.33
O=C1O[C@@H]2CN(Cc3cccc(F)c3)C[C@@H]2N1CCCN1CCOCC1,-1.1,10.7,4.3,9.62,2.82,12.5,21.3,9.55,3.83,21,-10.6
CCOc1ccc(Cl)c(C(=O)N2CCN(C(=O)c3ccoc3C)CC2)n1,-5.76,20.8,-1.75,5.96,-4.49,-1.42,15.4,12.9,7.77,12.2,-6.62
CCn1nc(C(=O)N2CCCC(n3cncn3)C2)ccc1=O (configuration not stated),-3.67,5.2,7.01,5.16,6.76,2.74,9.78,-15.3,0.952,11.8,-10.3
CN1CCN(c2ncc3c(=O)n(-c4cccc(F)c4)c(=O)[nH]c3n2)CC1,0.451,13.2,0.333,-0.649,-1.27,7.1,18.9,-9.16,4.25,10.4,92.2
CCn1ncc2c1CCCC2NCC1=Cc2ccccc2OC1 (configuration not stated),-4.51,3.8,4.34,0.918,1.95,-7.1,10.1,13.4,4.17,7.59,-2
COc1cccc(CN(C)Cc2cccc(C#N)c2)c1OC,-2.4,10.8,-3.58,5.68,5.08,23.3,8.88,7.86,1.98,-1.22,-6.76
Cc1ccc(-n2nnc(C(=O)NS(C)(=O)=O)c2C2CC2)cc1,-1.84,0,-7.9,0.772,7.52,-1.66,-0.179,12.9,2.97,13.4,3.65
CO[C@H]1CCN(c2ncccn2)[C@H]1Cc1ccccc1,1.4,2.6,-1.1,7.23,-3.25,-13.8,16,13.8,5.38,8.64,-1.72
NC(=O)NCC(=O)N1C[C@H]2CC[C@@H]1CN(C1Cc3ccccc3C1)C2,-3.92,10.8,-25.8,17.9,-0.88,-3.23,14,3.96,5.38,13.6,-4.63
Cc1ncsc1C(=O)NC1CCN(CC(=O)N(C)c2ccccc2)CC1,-6.03,18.4,-4.03,6.55,-0.654,-0.719,3.3,1.23,10.3,18.5,2.33
CS(=O)(=O)N1CCC(Oc2cnccn2)CC1,-2.51,10.4,-2.43,6.29,2.46,1.94,14.1,7.55,4.23,11.5,-8.42
COCC1CC2(CCN(Cc3cnn(C)c3)CC2)CN1c1ncccn1 (configuration not stated),-2.97,13,0.218,12.7,7.38,-5.52,11.7,-19,7.53,18.5,-2.6
CC(=O)Nc1nc(C(=O)Nc2ccc(F)cc2)cs1,-2.09,15.6,28,-6.42,-1.86,-15.4,16.7,8.03,7.62,18.8,3.31
CN(Cc1ccsc1)C(=O)c1cccc(NS(C)(=O)=O)c1,-5.08,20.8,-4.59,10.4,4.12,-6.41,3.72,14.4,8.74,24.4,-8.96
